# Compound activity (PubChem)
# In the library only some 3.7% were active in any assay of this set; here they are far more common.
# V-ATPase pH – alters yeast V-ATPase proton transport; S. cerevisiae, pHLuorin cytosolic pH fluorescence; response, % at 10 µM; 350,000 compounds, 0.37% hits; in the data active means response mostly above about 7.3%, no sharp cut-off; inactive means mostly below about 5.4%; further: actives read high
# tim10-1 inh – inhibits growth of tim10-1 mutant yeast | S. cerevisiae tim10-1 ts strain growth, BacTiter-Glo, 24 h | inhibition, % at 20 µM | 330,000 compounds, 2.2% hits;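 active means inhibition of at least 40%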;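 further: mutant grown at 25 °C; 0% = DMSO wells with yeast and 100% = wells holding no yeast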
# TIM10 inh – growth inhibitors of TIM10 yeast strain | S. cerevisiae TIM10 strain growth, BacTiter-Glo luminescence, 24 h | inhibition, % at 10 µM | 330,000 compounds, 1.4% hits | AID 463195;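 active means inhibition of 40% or more at the single tested concentration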;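 further: wild-type TIM10 isogenic control strain grown at permissive 25 °C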
# tim23-1 inh – growth inhibitors of tim23-1 mutant yeast; inhibition, % at 20 µM; AID 463212; S. cerevisiae tim23-1 growth, BacTiter-Glo luminescence, 24 h; 330,000 compounds, 1.3% hits;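 active means growth inhibition of the mutant yeast at or above 50%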;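 further: temperature-sensitive mutant grown at 25 °C; plate controls were DMSO-treated mutant yeast for no effect and medium wells lacking yeast for full effect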
# PfHsp90 yeast 2 – reduces growth (ATP signal) of yeast expressing P. falciparum Hsp90; S. cerevisiae expressing PfHsp90, BacTiter-Glo ATP, 48 h; yeast lacking PDR1 and PDR3 efflux regulators; inhibition, % at 9.4 µM; 310,000 compounds, 0.32% hits;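 active means every replicate shows inhibition above about 80%, whatever the replicate mean, limit read from the data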;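 further: 0% = DMSO neutral controls and 100% = 20 µM radicicol positive controls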
# * hit, by the source's call; / = no result given; + = active, no number.
SMILES,V-ATPase pH,tim10-1 inh,TIM10 inh,tim23-1 inh,PfHsp90 yeast 2
CCN(CC)c1ccc(C(=C2C=CC(=[N+](CC)CC)C=C2)c2ccccc2)cc1,-1,/,/,/,147*
CCn1nnnc1SCC(=O)N1CCCc2ccccc21,24*,12,4,35,-31
COc1ccc(-c2nc(CN3CCC(C(=O)NC4CCCc5ccccc54)CC3)c(C)o2)cc1OC (stereo unspecified),13*,/,/,/,2
Cc1ccc(CCNC(=O)C2CCN(S(=O)(=O)N3CCOCC3)CC2)cc1,1,21,5,7,30
CCCCCCCCOC(=O)c1cc([N+](=O)[O-])c(Sc2ncnc3nc[nH]c23)c([N+](=O)[O-])c1,1,/,/,/,107*
O=C(COC(=O)c1cccc(Cl)c1)NCCN1C(=O)CSC1=O,16*,7,-4,1,16
O=C(COc1ccccc1)N[C@@H]1c2ccccc2CC[C@H]1OCc1ccccc1,0,29,4,47,-8
N=c1sc2ccccc2n1-c1ccccc1,-1,12,-9,1,14
COc1ccccc1CNC(=O)c1cc(C(C)=O)c[nH]1,-1,1,-4,-10,-2
O=C(NCc1cccnc1)c1nc(-c2ccccc2)n(-c2ccccc2)n1,-1,18,8,14,0
O=C1[C@H]2[C@@H](c3ccc(F)cc3)N3C(=O)N(c4ccc(Br)cc4)C(=O)[C@@]3(Cc3ccc(Cl)cc3)[C@H]2C(=O)N1C1CCCCC1,12*,8,7,27,-15
COc1cc(OC)cc(C(=O)/C=C2\Sc3ccccc3N2C)c1,3,20,21,10,-8
CC(C)C(NC(=O)c1ccco1)C(=O)NCC(c1ccco1)N(C)C (stereo unspecified),16*,9,-3,-1,-12
COc1ccccc1C(=O)NNC(=S)NC(=O)c1ccco1,2,-9,-26,-62,104*
CN(CC(=O)Nc1cccc(F)c1)C(=O)c1cn(-c2ccccc2)nc1-c1ccc(Cl)cc1,-4,33,18,44,98*
Cc1ccc(-n2c(SCC(=O)N(C)C3CCS(=O)(=O)C3)nc3ccccc3c2=O)c(C)c1 (stereo unspecified),2,-3,0,-2,19
CN(C)c1ccc(-c2cc(O)c3ncccc3c2)cc1,-24,19,-8,5,101*
C(=NN=C1c2ccccc2-c2ccccc21)c1c[nH]c2ccccc12,0,/,/,/,131*
COc1ccc(/C=C/c2n[nH]c(=O)c(C#N)c2C)cc1,-2,33,10,19,-27
O=S(=O)(c1c(F)cccc1F)N(CCc1ccc(F)cc1)C[C@@H](O)COCc1ccccc1,-3,/,/,/,120*
Cc1cc(NC(c2ccc(Cl)cc2)c2ccc3cccnc3c2O)no1 (stereo unspecified),-1,18,17,44,101*
O=C(NCc1ccccc1F)c1cccs1,-4,8,-29,0,1
COc1ncnc2c1ncn2CCCN1CCN(C(=O)C2CC2)CC1,3,/,/,/,/
O=C(N/N=C\c1c(O)ccc2ccccc12)c1cncc(Br)c1,1,-17,-45,47,107*
CC(C)NC(=O)c1ccc(COc2cc(Cl)ccc2Cl)o1,-1,20,18,26,-13
SMILES,V-ATPase pH,tim10-1 inh,TIM10 inh,tim23-1 inh,PfHsp90 yeast 2
O=C(CSc1ccccc1)Nc1cccnc1,14*,10,3,5,-9
Cc1ccc(/C=[N+](\[O-])c2ccc(N(C)C)cc2)c2nsnc12,3,30,28,44,109*
Nc1ncc(Br)cc1S(=O)(=O)NCCC(=O)NCCc1ccc(Cl)cc1,-7,-7,2,5,7
C=C1C(C(=O)N2CCN(C)CC2)C1C(=O)N1CCN(C)CC1 (stereo unspecified),13*,-19,-7,1,-3
CCCCCCCCCCCCCCCCn1cc[n+](CC(C)=O)c1,1,/,/,/,105*
CCOC(=O)c1cc([N+](=O)[O-])c([N+](=O)[O-])cc1NC(C)=O,15*,/,/,/,100*
CC(C)=CCC/C(C)=C/CNC(=O)C[C@H]1C[C@H](C(=O)N2CCCCC2)[C@@]2(C)c3[nH]c4ccc(Cl)cc4c3CCN2C1=O,6,4,3,21,-17
S=C(Nc1ccccc1)Nc1ccc(Cl)cc1Cl,-5,19,26,5,-10
O=C1NC(=S)S/C1=C\c1cc2ccccc2nc1N1CCCCC1,7,6,36,38,108*
Cc1cc(Cl)ccc1NC(=O)c1ccc2c(c1)OCO2,15*,16,6,18,1
Cc1ccc(NS(=O)(=O)c2ccc(N3CCN(c4ccc(O)cc4)CC3)c([N+](=O)[O-])c2)c(C)c1,0,-18,-10,20,96*
Nc1nc(SCc2ccccn2)c2ncn(C3OC(CO)C(O)C3O)c2n1 (stereo unspecified),1,/,/,/,18
Cc1c(Cl)cnc(NC(=O)COC(=O)c2ccncc2)c1Cl,6,6,2,5,-5
COc1ccc(S(=O)(=O)N2CCN(Cc3cccc(F)c3)CC2)cc1,0,14,-21,33,-3
CC1=C(C(=O)OCCc2ccccc2)C(c2ccsc2)NC(=O)N1C (stereo unspecified),23*,24,-5,0,-5
Cc1cc(C)cc(OCC(=O)OCC(=O)NC2CCCCCC2)c1,17*,3,2,12,7
Cc1oc2ccc(O)cc2c1C(=O)c1ccc(Cl)cc1,-2,31,5,23,-6
Nn1c(SCC(=O)N2CCCC2)nnc1-c1cccs1,-1,/,/,/,/
CCN1CCN(C(c2ccc(C(F)(F)F)cc2)c2ccc3cccnc3c2O)CC1 (stereo unspecified),-3,28,-54,49,121*
COc1ccc(Nc2cnn(-c3nc4ccccc4s3)c(=O)c2Cl)cc1,-24,/,/,/,96*
Cc1ccc(-n2c(Cc3cccn3C)nnc2SCC(=O)N2CCN(c3ccccc3)CC2)cc1,20*,20,32,14,-32
CCOc1cc(/C=C2\NC(=O)NC2=O)ccc1OC(C)C(=O)O (stereo unspecified),-5,18,2,14,0
Cc1cc(C)nc(N/N=C/c2c[nH]c3ccccc23)n1,-1,-14,-14,-7,-16
O=C(NCc1ccc2c(c1)OCO2)c1c(O)c2cccc3c2n(c1=O)CCC3,30*,-8,-9,-2,10
Fc1cccc(Cl)c1C1Nc2cccc3cccc(c23)N1,0,33,17,34,8
N/C(=N\OC(=O)CCCOc1ccccc1)c1cccc(Br)c1,3,34,31,22,-36
O=c1cc(CSc2ccc(Cl)cc2)nc(-c2ccccn2)[nH]1,-2,27,-33,25,105*
CC1(C)N=C(SCC(=O)Nc2ccc(Cl)cc2)C(c2ccc(Cl)cc2)=N1,6,30,34,28,110*
